From paper PMC7862700, “An all-to-all approach to the identification of sequence-specific readers for epigenetic DNA modifications on cytosine”

Columns and labels:
Assay in all cases: DAPPL (digital affinity profiling via proximity ligation, sequencing); 10 mM Tris-HCl pH 7.5, 50 mM NaCl, 1 mM DTT, 4% glycerol, room temperature, 30 min; GST-TFs on glutathione beads, 16-mer random dsDNA library, 0.1% formaldehyde crosslink after washing; high values mean tight binding
Conditions in all cases: protein: recombinant; tags: N-terminal GST; dsDNA, one strand shown
FLI1 = target: T1, FLI1 (Homo sapiens, UniProt Q01543 1-452)
T1 sequence: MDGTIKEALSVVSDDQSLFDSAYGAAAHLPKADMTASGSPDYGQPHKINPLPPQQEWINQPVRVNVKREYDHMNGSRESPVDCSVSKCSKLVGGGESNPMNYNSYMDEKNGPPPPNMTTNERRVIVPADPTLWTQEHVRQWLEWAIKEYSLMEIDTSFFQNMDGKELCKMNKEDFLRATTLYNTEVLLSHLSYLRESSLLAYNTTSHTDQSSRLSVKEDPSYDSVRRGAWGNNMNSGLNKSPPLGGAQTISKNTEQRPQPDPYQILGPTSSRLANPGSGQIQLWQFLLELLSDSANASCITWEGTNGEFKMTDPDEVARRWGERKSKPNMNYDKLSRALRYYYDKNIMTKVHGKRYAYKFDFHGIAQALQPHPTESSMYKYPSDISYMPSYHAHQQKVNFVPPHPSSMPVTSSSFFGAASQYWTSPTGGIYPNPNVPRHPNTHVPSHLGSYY
Outline: (§1)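 Binding signal is given per hexamer as its read frequency for a factor divided by its frequency in the tag-only sample. GST-fused human transcription factors were expressed in yeast, captured on glutathione beads, barcoded with DNA and pooled with that sample, then incubated with 200 nmole of a 16-mer random double-stranded DNA library in Tris/NaCl/DTT/glycerol buffer for 30 min at room temperature. The pools were then washed, crosslinked, proximity-ligated, amplified by PCR and sequenced on an Illumina NextSeq500.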

ELK1 = target: T2, ELK1 (Homo sapiens, UniProt P19419 1-428)
T2 sequence: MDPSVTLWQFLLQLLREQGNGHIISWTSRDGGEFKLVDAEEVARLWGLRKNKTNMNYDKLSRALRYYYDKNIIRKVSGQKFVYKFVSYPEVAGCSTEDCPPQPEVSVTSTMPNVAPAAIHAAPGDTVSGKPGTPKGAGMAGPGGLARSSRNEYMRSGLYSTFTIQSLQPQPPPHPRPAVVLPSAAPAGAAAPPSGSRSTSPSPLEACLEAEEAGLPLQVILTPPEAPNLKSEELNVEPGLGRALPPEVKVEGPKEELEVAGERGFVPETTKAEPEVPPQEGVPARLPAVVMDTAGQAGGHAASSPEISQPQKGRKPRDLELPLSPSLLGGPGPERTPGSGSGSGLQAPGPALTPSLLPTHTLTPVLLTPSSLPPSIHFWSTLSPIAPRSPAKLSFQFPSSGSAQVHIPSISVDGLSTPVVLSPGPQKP
Outline: as §1

ERG = target: T3, ERG (Homo sapiens, UniProt P11308 1-479)
T3 sequence: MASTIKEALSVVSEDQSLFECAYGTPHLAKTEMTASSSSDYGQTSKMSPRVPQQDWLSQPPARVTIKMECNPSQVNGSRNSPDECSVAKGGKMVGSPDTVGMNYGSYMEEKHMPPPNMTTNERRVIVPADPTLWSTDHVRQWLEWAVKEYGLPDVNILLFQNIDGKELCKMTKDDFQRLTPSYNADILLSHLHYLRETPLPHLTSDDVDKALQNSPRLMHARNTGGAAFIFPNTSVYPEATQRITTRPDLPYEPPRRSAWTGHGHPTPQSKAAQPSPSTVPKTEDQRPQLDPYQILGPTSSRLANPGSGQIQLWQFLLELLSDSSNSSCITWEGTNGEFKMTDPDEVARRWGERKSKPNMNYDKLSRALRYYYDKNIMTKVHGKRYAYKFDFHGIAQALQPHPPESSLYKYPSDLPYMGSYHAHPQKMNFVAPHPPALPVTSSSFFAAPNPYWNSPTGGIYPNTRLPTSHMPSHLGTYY
Outline: as §1

ELF1 = ELF1 (Homo sapiens, UniProt P32519 1-619)
Outline: as §1

SPIB = SPIB (Homo sapiens, UniProt Q01892 1-262)
Outline: as §1

ELK3 = target: T4, ELK3 (Homo sapiens, UniProt P41970 1-407)
T4 sequence: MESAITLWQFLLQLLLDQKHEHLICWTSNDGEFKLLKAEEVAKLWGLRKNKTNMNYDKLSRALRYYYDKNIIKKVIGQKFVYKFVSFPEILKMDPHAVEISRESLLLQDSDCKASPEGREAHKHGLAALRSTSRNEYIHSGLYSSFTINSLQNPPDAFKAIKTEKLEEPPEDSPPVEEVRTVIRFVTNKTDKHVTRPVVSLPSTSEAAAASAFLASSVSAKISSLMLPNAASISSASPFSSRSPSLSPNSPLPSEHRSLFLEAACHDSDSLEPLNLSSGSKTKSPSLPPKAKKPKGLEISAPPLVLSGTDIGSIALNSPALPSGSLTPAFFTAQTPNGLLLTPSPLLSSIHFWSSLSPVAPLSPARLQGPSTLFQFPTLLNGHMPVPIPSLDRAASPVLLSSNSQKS
Outline: as §1

FEV = target: T5, FEV (Homo sapiens, UniProt Q99581 1-238)
T5 sequence: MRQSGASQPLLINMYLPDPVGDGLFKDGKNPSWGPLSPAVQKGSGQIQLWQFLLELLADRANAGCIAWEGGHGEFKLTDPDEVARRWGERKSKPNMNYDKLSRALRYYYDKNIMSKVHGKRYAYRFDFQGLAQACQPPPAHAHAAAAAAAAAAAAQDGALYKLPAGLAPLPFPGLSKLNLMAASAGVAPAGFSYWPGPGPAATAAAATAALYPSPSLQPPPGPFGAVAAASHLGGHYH
Outline: as §1

ETV5 = ETV5 (Homo sapiens, UniProt P41161 1-510)
Outline: as §1

SPIC = target: T6, SPIC (Homo sapiens, UniProt Q8N5J4 1-248)
T6 sequence: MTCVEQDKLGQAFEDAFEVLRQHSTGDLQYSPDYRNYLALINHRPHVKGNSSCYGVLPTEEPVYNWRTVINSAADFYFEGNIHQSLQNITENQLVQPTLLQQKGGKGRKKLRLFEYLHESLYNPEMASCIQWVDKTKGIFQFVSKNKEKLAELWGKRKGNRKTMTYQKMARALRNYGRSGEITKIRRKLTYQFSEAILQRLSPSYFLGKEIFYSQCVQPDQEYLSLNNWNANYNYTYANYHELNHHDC
Outline: as §1

ELF4 = ELF4 (Homo sapiens, UniProt Q99607 1-663)
Outline: as §1

ETV1 = ETV1 (Homo sapiens, UniProt P50549 1-477)
Outline: as §1

ETV3L = target: T7, ETV3L (Homo sapiens, UniProt Q6ZN32 1-361)
T7 sequence: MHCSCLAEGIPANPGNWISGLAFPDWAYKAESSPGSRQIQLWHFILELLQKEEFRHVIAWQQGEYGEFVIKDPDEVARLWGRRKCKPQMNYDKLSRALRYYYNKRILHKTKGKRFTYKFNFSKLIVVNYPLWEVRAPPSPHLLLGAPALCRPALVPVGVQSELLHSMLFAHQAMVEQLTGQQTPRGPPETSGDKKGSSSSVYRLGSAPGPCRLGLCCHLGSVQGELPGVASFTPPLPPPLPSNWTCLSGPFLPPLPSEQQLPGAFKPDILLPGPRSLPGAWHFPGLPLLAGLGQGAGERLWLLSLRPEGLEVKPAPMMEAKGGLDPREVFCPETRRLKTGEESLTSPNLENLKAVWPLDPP
Outline: as §1

ETV3 = target: T8, ETV3 (Homo sapiens, UniProt P41162-2 1-143)
T8 sequence: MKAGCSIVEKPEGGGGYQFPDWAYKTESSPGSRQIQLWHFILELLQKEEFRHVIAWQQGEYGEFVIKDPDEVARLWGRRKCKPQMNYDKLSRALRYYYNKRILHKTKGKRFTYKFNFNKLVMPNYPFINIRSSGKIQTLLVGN
Outline: as §1

ETV6 = ETV6 (Homo sapiens, UniProt P41212 1-452)
Outline: as §1

GABPA = target: T9, GABPA (Homo sapiens, UniProt Q06546 1-454)
T9 sequence: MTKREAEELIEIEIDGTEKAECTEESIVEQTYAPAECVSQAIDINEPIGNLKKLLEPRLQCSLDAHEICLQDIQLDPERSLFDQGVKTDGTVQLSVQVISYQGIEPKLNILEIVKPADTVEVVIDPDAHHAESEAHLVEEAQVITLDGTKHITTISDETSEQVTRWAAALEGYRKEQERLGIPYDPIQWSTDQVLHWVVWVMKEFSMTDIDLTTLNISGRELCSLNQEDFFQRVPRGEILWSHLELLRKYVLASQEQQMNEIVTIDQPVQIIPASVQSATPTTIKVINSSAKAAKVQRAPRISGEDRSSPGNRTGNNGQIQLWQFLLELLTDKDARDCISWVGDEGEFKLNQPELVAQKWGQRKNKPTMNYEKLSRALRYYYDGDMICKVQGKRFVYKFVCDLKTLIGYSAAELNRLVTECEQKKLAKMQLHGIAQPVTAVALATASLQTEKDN
Outline: as §1

EHF = target: T10, EHF (Homo sapiens, UniProt Q9NZC4 1-300)
T10 sequence: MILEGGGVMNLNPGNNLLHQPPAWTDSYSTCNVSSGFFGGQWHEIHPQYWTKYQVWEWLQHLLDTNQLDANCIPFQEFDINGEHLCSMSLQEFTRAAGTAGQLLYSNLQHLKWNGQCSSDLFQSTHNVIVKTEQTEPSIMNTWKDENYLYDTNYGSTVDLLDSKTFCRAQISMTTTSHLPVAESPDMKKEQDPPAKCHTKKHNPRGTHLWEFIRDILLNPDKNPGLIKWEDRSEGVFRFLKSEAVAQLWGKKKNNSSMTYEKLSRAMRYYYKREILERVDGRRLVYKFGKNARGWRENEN
Outline: as §1

SPI1 = SPI1 (Homo sapiens, UniProt P17947 1-270)
Outline: as §1

ERF = target: T11, ERF (Homo sapiens, UniProt P50548 1-548)
T11 sequence: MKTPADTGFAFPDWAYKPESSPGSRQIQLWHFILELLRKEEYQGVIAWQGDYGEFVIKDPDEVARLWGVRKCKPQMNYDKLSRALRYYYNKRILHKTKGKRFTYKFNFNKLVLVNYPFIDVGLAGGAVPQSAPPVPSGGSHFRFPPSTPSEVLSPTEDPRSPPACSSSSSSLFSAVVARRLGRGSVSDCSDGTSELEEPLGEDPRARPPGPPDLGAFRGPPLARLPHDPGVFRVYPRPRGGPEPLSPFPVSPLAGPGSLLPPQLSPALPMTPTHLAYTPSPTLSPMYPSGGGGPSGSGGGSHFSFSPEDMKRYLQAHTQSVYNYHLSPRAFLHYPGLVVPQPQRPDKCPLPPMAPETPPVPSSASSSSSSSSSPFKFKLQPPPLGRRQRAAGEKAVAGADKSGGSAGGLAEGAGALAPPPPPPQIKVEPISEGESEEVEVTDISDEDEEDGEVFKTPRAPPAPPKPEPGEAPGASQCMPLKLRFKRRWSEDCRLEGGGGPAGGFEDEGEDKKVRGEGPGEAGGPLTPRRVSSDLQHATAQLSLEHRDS
Outline: as §1

ELF5 = target: T12, ELF5 (Homo sapiens, UniProt Q9UKW6-2 1-255)
T12 sequence: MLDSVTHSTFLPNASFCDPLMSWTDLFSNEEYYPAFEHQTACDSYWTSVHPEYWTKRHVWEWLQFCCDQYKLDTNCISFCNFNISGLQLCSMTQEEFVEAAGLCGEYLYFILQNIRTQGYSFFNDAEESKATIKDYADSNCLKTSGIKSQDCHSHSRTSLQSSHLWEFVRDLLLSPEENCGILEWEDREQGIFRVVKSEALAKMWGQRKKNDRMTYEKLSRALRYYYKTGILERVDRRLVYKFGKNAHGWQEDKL
Outline: as §1

Sequence of ELF1 (P32519 whole entry): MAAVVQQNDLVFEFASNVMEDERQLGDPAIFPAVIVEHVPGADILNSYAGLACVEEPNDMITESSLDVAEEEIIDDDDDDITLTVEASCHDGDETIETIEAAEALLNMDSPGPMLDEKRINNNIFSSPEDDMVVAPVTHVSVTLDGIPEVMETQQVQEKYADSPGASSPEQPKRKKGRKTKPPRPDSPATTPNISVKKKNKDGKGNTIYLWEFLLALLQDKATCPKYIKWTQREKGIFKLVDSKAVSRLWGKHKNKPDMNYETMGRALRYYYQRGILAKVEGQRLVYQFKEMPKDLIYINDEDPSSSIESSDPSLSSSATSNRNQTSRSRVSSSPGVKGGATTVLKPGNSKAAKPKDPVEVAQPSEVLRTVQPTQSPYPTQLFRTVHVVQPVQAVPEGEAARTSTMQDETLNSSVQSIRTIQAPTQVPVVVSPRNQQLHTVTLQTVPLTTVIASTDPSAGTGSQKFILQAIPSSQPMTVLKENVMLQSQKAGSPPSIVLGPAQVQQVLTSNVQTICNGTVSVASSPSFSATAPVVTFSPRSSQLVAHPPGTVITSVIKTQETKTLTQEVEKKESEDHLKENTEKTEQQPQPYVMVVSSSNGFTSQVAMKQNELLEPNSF
Sequence of SPIB (Q01892 whole entry): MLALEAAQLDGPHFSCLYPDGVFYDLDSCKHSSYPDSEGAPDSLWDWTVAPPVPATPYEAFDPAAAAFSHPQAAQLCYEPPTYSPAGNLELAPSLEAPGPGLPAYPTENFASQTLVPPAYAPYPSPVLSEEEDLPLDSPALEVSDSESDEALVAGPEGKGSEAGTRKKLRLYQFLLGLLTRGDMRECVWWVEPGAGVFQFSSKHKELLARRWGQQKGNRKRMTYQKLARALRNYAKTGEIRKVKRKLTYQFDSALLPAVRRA
Sequence of ETV5 (P41161 whole entry): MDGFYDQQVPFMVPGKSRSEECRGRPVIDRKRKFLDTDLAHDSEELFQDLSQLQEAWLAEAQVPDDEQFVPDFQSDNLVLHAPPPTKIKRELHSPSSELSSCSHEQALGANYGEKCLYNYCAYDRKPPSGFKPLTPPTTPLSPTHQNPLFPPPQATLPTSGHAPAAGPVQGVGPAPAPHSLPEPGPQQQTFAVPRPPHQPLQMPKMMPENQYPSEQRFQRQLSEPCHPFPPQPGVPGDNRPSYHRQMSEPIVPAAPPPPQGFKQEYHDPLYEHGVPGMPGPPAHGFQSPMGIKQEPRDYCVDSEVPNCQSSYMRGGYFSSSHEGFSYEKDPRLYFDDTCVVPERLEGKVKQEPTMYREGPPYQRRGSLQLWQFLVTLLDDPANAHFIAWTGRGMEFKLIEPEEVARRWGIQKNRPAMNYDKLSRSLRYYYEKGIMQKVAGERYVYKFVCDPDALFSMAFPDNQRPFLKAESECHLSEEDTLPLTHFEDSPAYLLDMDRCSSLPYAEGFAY
Sequence of ELF4 (Q99607 whole entry): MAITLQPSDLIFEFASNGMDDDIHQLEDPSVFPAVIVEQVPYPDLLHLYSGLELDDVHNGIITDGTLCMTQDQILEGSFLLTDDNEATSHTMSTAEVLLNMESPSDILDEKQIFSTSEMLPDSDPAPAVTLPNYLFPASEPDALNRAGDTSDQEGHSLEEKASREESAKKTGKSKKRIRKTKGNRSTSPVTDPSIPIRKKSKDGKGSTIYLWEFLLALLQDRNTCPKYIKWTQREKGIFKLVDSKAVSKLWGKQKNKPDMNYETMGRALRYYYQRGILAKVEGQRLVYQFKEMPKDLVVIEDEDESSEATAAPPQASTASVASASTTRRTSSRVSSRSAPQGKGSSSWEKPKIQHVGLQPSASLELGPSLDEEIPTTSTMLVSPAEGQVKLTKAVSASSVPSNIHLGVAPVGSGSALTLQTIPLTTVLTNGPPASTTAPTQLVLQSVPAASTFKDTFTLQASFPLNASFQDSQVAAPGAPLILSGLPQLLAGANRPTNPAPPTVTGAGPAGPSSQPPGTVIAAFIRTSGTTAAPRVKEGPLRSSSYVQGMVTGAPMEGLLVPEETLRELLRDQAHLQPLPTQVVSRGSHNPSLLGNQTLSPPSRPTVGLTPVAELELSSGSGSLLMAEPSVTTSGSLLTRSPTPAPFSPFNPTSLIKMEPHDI
Sequence of ETV1 (P50549 whole entry): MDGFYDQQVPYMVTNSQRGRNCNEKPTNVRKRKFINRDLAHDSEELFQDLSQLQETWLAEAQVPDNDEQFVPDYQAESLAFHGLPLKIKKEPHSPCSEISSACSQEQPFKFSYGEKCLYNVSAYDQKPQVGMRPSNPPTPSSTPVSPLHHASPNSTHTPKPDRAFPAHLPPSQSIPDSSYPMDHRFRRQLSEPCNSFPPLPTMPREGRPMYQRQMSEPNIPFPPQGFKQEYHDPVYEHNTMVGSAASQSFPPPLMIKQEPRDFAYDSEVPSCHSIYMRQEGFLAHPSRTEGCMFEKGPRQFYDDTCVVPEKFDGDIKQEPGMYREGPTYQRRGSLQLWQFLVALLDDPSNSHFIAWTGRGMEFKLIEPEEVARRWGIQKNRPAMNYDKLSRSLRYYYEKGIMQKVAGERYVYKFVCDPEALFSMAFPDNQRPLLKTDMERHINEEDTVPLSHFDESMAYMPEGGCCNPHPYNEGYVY
Sequence of ETV6 (P41212 whole entry): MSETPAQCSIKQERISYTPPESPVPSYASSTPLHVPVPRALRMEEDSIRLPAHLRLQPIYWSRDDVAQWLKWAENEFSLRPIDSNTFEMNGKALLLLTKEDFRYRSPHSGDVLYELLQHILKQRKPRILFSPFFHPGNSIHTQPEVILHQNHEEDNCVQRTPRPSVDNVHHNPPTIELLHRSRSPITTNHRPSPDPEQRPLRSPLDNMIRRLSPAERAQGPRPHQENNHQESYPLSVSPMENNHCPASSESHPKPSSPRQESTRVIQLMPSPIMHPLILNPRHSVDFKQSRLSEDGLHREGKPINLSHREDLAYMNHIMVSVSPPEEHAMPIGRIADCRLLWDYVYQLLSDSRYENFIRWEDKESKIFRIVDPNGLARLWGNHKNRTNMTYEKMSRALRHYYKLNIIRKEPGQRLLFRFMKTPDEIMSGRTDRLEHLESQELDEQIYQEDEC

Row | Sequence | binding signal (FLI1) | binding signal (ELK1) | binding signal (ERG) | binding signal (ELF1) | binding signal (SPIB) | binding signal (ELK3) | binding signal (FEV) | binding signal (ETV5) | binding signal (SPIC) | binding signal (ELF4) | binding signal (ETV1) | binding signal (ETV3L) | binding signal (ETV3) | binding signal (ETV6) | binding signal (GABPA) | binding signal (EHF) | binding signal (SPI1) | binding signal (ERF) | binding signal (ELF5)
1 | GCCCCA | 1.06 fold enrichment (6-mer frequency, TF over GST control) | 1.04 fold enrichment (6-mer frequency, TF over GST control) | 1.1 fold enrichment (6-mer frequency, TF over GST control) | 1.05 fold enrichment (6-mer frequency, TF over GST control) | 1 fold enrichment (6-mer frequency, TF over GST control) | 1.1 fold enrichment (6-mer frequency, TF over GST control) | 1.07 fold enrichment (6-mer frequency, TF over GST control) | 1.02 fold enrichment (6-mer frequency, TF over GST control) | 1.05 fold enrichment (6-mer frequency, TF over GST control) | 1.07 fold enrichment (6-mer frequency, TF over GST control) | 1.03 fold enrichment (6-mer frequency, TF over GST control) | 1.12 fold enrichment (6-mer frequency, TF over GST control) | 1.06 fold enrichment (6-mer frequency, TF over GST control) | 1.03 fold enrichment (6-mer frequency, TF over GST control) | – | – | – | – | –
2 | GTTGAT | 1.04 fold enrichment (6-mer frequency, TF over GST control) | 1.12 fold enrichment (6-mer frequency, TF over GST control) | 1.08 fold enrichment (6-mer frequency, TF over GST control) | 1.11 fold enrichment (6-mer frequency, TF over GST control) | 1.1 fold enrichment (6-mer frequency, TF over GST control) | – | – | 1.14 fold enrichment (6-mer frequency, TF over GST control) | 1.17 fold enrichment (6-mer frequency, TF over GST control) | 1.15 fold enrichment (6-mer frequency, TF over GST control) | 1.09 fold enrichment (6-mer frequency, TF over GST control) | 1.09 fold enrichment (6-mer frequency, TF over GST control) | 1.08 fold enrichment (6-mer frequency, TF over GST control) | – | 1.12 fold enrichment (6-mer frequency, TF over GST control) | 1.04 fold enrichment (6-mer frequency, TF over GST control) | 1.12 fold enrichment (6-mer frequency, TF over GST control) | 1.05 fold enrichment (6-mer frequency, TF over GST control) | 1.05 fold enrichment (6-mer frequency, TF over GST control)
